Results reported in PubChem BioAssay AID602336 (NMMLSC, 2012).
The other results are listed elsewhere or left out. The source made the active and inactive calls. No stated cut-off is given here; in the data, active means inhibition above about 25%; inactive means the rest.

system: Botulinum neurotoxin type F light chain protease (Clostridium botulinum); assay: inhibition of botulinum toxin F LC protease – biochemical, flow cytometry, cherry pick 2, confirmation (AID 602336); conditions: multiplex microsphere protease cleavage assay, at 10 µM, stronger effect = higher value

Compound | inhibition
Cc1cc2cc(CNC(=O)c3ccc(S(=O)(=O)N4CCOCC4)cc3)ccc2[nH]1 | -10.8% (inactive)
O=C(CN1CCN(c2ccccc2O)CC1)NC(=O)NCc1ccccc1 | -4.3% (inactive)
Cc1cc2ccccc2n1CCNC(=O)COc1ccc2ccccc2c1 | -12.9% (inactive)
Cc1ccc(CNC(=O)c2cccc3c2C(=O)c2ccc(N4CCC(C)CC4)cc2S3(=O)=O)cc1 | 6.1% (inactive)
CC(=O)OCCN(CCCn1c(-c2ccncc2)nc2ccccc21)c1nc(-c2ccc(C)cc2)cs1 | 4% (inactive)
COc1ccc(-c2cc3c(c4c2ccn4C)C2CCC3C2)cn1 (stereo not drawn) | 4.4% (inactive)
CCOc1ncccc1C(=O)OCC(=O)c1c[nH]c2ccccc12 | 3% (inactive)
O=C(OCC(=O)c1c[nH]c2ccccc12)c1cccc(O)c1 | -3.8% (inactive)
